Results filed as inconclusive are left out. The source made the active and inactive calls. The call rests on the fitted dose curve; in most records, active means well fitted curve in the direction sought with a large enough effect; inconclusive means small, poorly fitted or top-dose-only effect, or another doubt; inactive means no such curve, though single readings can be large; an effect the other way counts as inactive or inconclusive.
Tests used:
[1] = qHTS to identify inhibitors of the type 1 interferon - major histocompatibility complex class I in skeletal muscle: primary screen against the NCATS Pharmaceutical Collection (AID 1347407);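 further: luminescence of HiBiT knocked into endogenous HLA-B as interferon-induced MHC class I level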
Outline: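 Cells were seeded with 4 ng/ml IFN-beta, incubated 1 h, then dosed with compounds over eight 1:5 steps up to 46 uM final. After 24 h at 37 C, HiBiT lytic reagent was added and luminescence read after 10 min lysis in the dark.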

[2] = target: Protein phosphatase 1D (Homo sapiens) (UniProt O15297); assay: RapidFire Mass Spectrometry qHTS Assay for Modulators of WT P53-Induced Phosphatase 1 (WIP1) (AID 1347424); further: series mostly up to about 63 µM
Outline: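 RapidFire MS readout of dephosphorylated VEPPL-S-QETFS product, with 1 uM isotope-labelled peptide standard. Reaction: 10 nM WIP1, 2 uM phosphopeptide substrate, 5 min, room temperature, after 1 h compound preincubation; stopped with 0.5% formic acid.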

[3] = target: Protein phosphatase 1D (Homo sapiens) (UniProt O15297); assay: Rhodamine-PBP qHTS Assay for Modulators of WT P53-Induced Phosphatase 1 (WIP1) (AID 1347425)
Outline: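 Steps: enzyme with Rh-PBP sensor and compounds, room-temperature incubation of 1 hr, baseline read, addition of VEPPL-pS-QETFS (10 uM final), kinetic fluorescence reads at 525/598 nm. Activity equals final minus baseline signal.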

[4] = Primary qHTS for inhibitors of La Crosse Virus (LACV) - induced cell death in SH-SY5Y cells (AID 1508616);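 further: top concentration of the series differs between compounds; higher means more rescue of cells from virus-induced death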
Outline: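 Screening measures cell viability in LACV-infected SH-SY5Y cultures. Compound was added before virus (0.01 MOI), and ATP was detected by luminescence 6 days later.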

[5] = target: Calcium and integrin-binding protein 1 (Homo sapiens) (UniProt Q99828); assay: Primary qHTS for Identification of Calcium Integrin Binding Protein 1 (CIB1) Competitor (AID 1508620);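 further: GST tagged CIB1 binding a fluorescein labelled alphaIIb integrin peptide tracer; top concentration of the series differs between compounds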
Outline: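 Fluorescence polarization competition: GST-tagged CIB1 (1 uM final) preincubated with compound 15 min at room temperature, then FITC-labelled alphaIIb peptide (100 nM final) added. After 15 min at room temperature, polarization read at Ex 480/Em 540.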

Measured: Potency

Chain of Calcium and integrin-binding protein 1 (Homo sapiens) (Q99828 whole entry, looked up): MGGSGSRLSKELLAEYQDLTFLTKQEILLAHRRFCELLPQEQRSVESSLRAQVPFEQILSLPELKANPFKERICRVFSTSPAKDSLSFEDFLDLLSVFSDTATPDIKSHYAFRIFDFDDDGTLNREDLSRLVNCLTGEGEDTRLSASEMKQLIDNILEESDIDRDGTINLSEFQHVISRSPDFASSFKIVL
Chain of Protein phosphatase 1D (Homo sapiens) (O15297 whole entry, looked up): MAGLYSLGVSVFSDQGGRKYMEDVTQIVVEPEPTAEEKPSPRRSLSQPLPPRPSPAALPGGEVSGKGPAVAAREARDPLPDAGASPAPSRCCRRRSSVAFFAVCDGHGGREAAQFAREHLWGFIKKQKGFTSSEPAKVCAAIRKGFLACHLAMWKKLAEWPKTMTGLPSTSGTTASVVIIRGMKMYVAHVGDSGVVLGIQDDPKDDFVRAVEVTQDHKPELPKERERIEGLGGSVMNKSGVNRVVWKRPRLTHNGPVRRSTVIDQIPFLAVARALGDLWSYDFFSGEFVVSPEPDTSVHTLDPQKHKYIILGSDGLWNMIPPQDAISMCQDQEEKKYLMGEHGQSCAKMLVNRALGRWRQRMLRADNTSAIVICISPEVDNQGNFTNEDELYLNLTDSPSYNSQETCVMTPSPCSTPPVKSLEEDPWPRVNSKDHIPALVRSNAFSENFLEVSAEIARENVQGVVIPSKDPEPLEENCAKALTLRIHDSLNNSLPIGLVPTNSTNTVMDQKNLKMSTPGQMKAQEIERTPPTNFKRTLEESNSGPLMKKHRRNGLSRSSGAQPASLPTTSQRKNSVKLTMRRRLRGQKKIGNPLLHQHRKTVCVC

NC(=O)c1ccccc1O
inactive: all assays above

CCc1ccc(C(=O)C(C)CN2CCCCC2)cc1 (stereo not given)
inactive: all assays above

c1ccc(CC2=NCCN2)cc1
inactive: all assays above

CO[C@]12C[C@@H](COC(=O)c3cncc(Br)c3)CN(C)[C@@H]1Cc1cn(C)c3cccc2c13
inactive: all assays above

NCCNC(=O)c1ccc(Cl)cn1
inactive: all assays above

CCOc1ccccc1C(N)=O
inactive: all assays above

CCCCCCCCCCCCCC(=O)OC(C)C
inactive: all assays above

CC(O)Cn1cnc2c1c(=O)n(C)c(=O)n2C (stereo not given)
inactive: all assays above

CCCCCCCCCCCCCCCCO
inactive: all assays above

O=C(O)CCC(=O)Nc1ccc(S(=O)(=O)Nc2nccs2)cc1
inactive: all assays above

CC(=O)OC[C@H]1O[C@@H](n2ncc(=O)[nH]c2=O)[C@H](OC(C)=O)[C@@H]1OC(C)=O
inactive: all assays above

CC(=O)NCCCCCC(=O)O
inactive: all assays above

Cc1ncc(CO)c(C=O)c1O
inactive: all assays above

CO[C@H]1C=CO[C@@]2(C)Oc3c(C)c(O)c4c(O)c(c(/C=N/N5CCN(C)CC5)c(O)c4c3C2=O)NC(=O)/C(C)=C\C=C[C@H](C)[C@H](O)[C@@H](C)[C@@H](O)[C@@H](C)[C@H](OC(C)=O)[C@@H]1C
inactive: all assays above

CC(C)(C)NCC(O)COc1cccc2c1C[C@H](O)[C@H](O)C2 (stereo not given in full)
inactive: all assays above

CCC1Nc2cc(Cl)c(S(N)(=O)=O)cc2S(=O)(=O)N1 (stereo not given)
inactive: all assays above

CCCCC(CC)COC(=O)c1ccc(N(C)C)cc1 (stereo not given)
inactive: all assays above

CCCCCCCCCCCCSCCOCCO
inactive: all assays above

CC(=O)NO
inactive: all assays above

CC(=O)NC(=O)c1ccccc1O
inactive: all assays above

O=C(CCN1CCN2CCCC2C1)N1c2ccccc2Sc2ccc(Cl)cc21 (stereo not given)
inactive: all assays above

CC(C)Cn1cnc2c1c(=O)n(C)c(=O)n2C
inactive: all assays above

COc1cc(NS(=O)(=O)c2ccc(N)cc2)ncn1
inactive: all assays above

Nc1ccc(C(=O)NCC(=O)O)cc1
inactive: all assays above

CC(C)[C@@H]1CC[C@@H](C)CC1=O
inactive: all assays above

CN1CCN(c2cc3c(cc2F)c(=O)c(C(=O)O)cn3-c2ccc(F)cc2)CC1
inactive: all assays above

N#CCC(=O)NN
inactive: all assays above

O=C(Oc1cccc2cccnc12)c1ccccc1
inactive: all assays above

O=C(Nc1ccc([N+](=O)[O-])cc1)Nc1ccc([N+](=O)[O-])cc1
inactive: all assays above

CC(=O)Nc1ccc(CC(=O)O)cc1
inactive: all assays above

CCNC(=O)/C=C/c1cccc(Br)c1
inactive: all assays above

Cc1cc(C)cc(OCC2CNC(=O)O2)c1 (stereo not given)
inactive: all assays above

CC(C)CCCC(C)N (stereo not given)
inactive: all assays above

O=C(CCCN1CC=C(n2c(=O)[nH]c3ccccc32)CC1)c1ccc(F)cc1
inactive: all assays above

CC(=C(CCOC(=O)C(C)C)SSC(CCOC(=O)C(C)C)=C(C)N(C=O)Cc1cnc(C)nc1N)N(C=O)Cc1cnc(C)nc1N
inactive: all assays above

CC(=O)N[C@@H](CCC(=O)O)C(=O)O
inactive: all assays above

CCCCCCCC/C=C\CCCCCCCCN
inactive: all assays above

Cc1cc2c(OCC(CNC(C)(C)C)OC(=O)c3ccccc3)cccc2[nH]1 (stereo not given)
inactive: all assays above

OCCOCCN1CCN(C2=Nc3ccccc3Sc3ccccc32)CC1
inactive: all assays above

CC(C)Nc1cccnc1N1CCN(C(=O)c2cc3cc(NS(C)(=O)=O)ccc3[nH]2)CC1
inactive: all assays above

CCCCNC(=O)NS(=O)(=O)c1ccc(N)cc1
inactive: all assays above

COc1ccc(C(=O)c2ccccc2)c(O)c1
inactive: all assays above

CCOC(=O)c1c(N)sc2c1CCN(Cc1ccccc1)C2
inactive: all assays above

OC[C@H]1O[C@@H]2O[C@H]3[C@H](O)[C@@H](O)[C@@H](O[C@H]4[C@H](O)[C@@H](O)[C@@H](O[C@H]5[C@H](O)[C@@H](O)[C@@H](O[C@H]6[C@H](O)[C@@H](O)[C@@H](O[C@H]7[C@H](O)[C@@H](O)[C@@H](O[C@H]8[C@H](O)[C@@H](O)[C@@H](O[C@H]1[C@H](O)[C@H]2O)O[C@@H]8CO)O[C@@H]7CO)O[C@@H]6CO)O[C@@H]5CO)O[C@@H]4CO)O[C@@H]3CO
inactive: all assays above

CCCN(CCC)S(=O)(=O)c1ccc(C(=O)O)cc1
inactive: all assays above

O=C(Nc1ccccc1)OCC(CN1CCCCC1)OC(=O)Nc1ccccc1 (stereo not given)
inactive: all assays above

O=C(Nc1cccc(C2=NCCN2)c1)Nc1cccc(C2=NCCN2)c1
inactive: all assays above

O=C(O)CCc1nc2ccccc2[nH]1
inactive: all assays above

NS(=O)(=O)c1cc(C(=O)O)cc(N2CCCC2)c1Oc1ccccc1
inactive: all assays above

O=C(O)c1ccc(S(=O)(=O)N(Cl)Cl)cc1
inactive: all assays above

C[N+]12CCC(CC1)C(OC(=O)C(O)(c1ccccc1)c1ccccc1)C2 (stereo not given)
inactive: all assays above

CCN(CC)CCNC(=O)COc1ccc(OC)cc1
inactive: all assays above

CC(C)n1c(/C=C/[C@@H](O)C[C@@H](O)CC(=O)O)c(-c2ccc(F)cc2)c2ccccc21
inactive: all assays above

Cc1nc(-c2ccc(Cl)cc2)oc1COC(C)(C)C(=O)O
inactive: all assays above

CNCCc1ccccn1
inactive: all assays above

CN(Cc1ccc(C(C)(C)C)cc1)Cc1cccc2ccccc12
inactive: all assays above

Source: PubChem BioAssay (NCATS)
